# From PubChem
# Sampled rows, rich in hits. Any-hit rate of the full collection: about 3.4%.
# p53ts 39C tox: kills p53ts cells at the nonpermissive temperature | H1299-p53A138V viability at 39C, ATP luminescence, 24 h | Potency, µM (titrated, usually from 46.1 µM), for inactives: at the highest dose activity change, negative = cell killing, actives largely listed as cytotoxic | 130,000 compounds, 1.5% hits; note: % is set by controls: 0 for no effect and ±100 for the full control effect; nearly all actives have a fitted effect of over 55% in size
# p53ts 32C kill: cytotoxicity in p53ts cells at permissive temperature; H1299-p53A138V at 32C, ATP luminescence viability, 24 h; Potency, µM (highest dose often 46.1 µM), without a hit: at the top dose activity change, negative = cytotoxicity, usual class: cytotoxic; 130,000 compounds, 0.93% hits; AID 924;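 note: 0% = DMSO and -100% = full killing by reference compound; nearly all actives have a fitted effect of over 55% in size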
#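 H1299-p53 A138V cells (temperature-sensitive p53) exposed 24 h to up to 46 uM compound at 32C, where p53 is wild-type in conformation. Viability read as ATP luminescence and normalised to DMSO and 100 uM tamoxifen. AC50 fitted with the Hill equation.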
# Tau filament bind: tau filament binding | P10636 | recombinant tau filaments, thioflavin S fluorescence, 15 h; filaments grown with octadecylsulfate alongside compound | Potency, µM (doses to about 57.1 µM), for inactives: at the highest dose activity change, negative = inhibition | 71,000 compounds, 2% hits;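 note: % is set by controls: 0 for no effect and ±100 for the full control effect; actives lower thioflavin S fluorescence by blocking filaments or displacing dye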
# Target sequence (P10636 whole entry, looked up): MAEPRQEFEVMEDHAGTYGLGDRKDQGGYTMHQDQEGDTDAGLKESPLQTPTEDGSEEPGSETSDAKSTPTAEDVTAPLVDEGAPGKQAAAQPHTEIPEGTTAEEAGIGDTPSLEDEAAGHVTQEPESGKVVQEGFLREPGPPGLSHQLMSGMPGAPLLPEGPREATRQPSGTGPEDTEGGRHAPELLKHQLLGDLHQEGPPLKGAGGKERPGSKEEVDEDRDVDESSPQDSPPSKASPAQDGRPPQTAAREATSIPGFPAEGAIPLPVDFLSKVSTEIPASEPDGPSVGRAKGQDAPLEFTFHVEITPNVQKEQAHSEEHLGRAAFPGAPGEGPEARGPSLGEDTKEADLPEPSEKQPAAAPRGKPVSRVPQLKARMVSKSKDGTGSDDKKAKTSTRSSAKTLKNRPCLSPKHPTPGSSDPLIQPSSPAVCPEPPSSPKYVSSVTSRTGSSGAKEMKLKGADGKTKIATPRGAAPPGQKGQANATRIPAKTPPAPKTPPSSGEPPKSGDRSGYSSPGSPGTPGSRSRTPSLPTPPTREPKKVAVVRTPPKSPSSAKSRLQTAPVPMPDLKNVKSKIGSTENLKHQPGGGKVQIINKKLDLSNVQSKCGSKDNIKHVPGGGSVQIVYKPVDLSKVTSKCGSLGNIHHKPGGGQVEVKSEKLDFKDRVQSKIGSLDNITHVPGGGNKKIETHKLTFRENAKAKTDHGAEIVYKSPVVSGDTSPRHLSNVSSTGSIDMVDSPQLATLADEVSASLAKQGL
#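 Thioflavine S fluorescence (ex 450, em 510 nm) reports filaments formed from 1 uM human tau plus 30 uM ODS over 15 h at 37 C (10 mM HEPES pH 7.4, 100 mM NaCl, 5 mM DTT); compounds displacing dye or blocking filaments lower signal.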
# FLuc inh: firefly luciferase inhibition; AID 411; 72,000 compounds, 2.2% hits; P08659; Potency, µM (highest dose often 57.1 µM), for inactives: at the highest dose activity change, negative = inhibition, most hits filed as inhibitors; purified firefly luciferase, luminescence, 8 min; note: % is set by controls: 0 for no effect and ±100 for the full control effect; nearly all actives have a fitted effect of over 40% in size
#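 Firefly luciferase (PKLight detection mix) with 10 uM ATP in pH 7.2 imidazole buffer (KCl, MgCl2, Tween 20, BSA). Compounds tested across a concentration series (qHTS). Luminescence read after 8 min at ambient temperature.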
# Imprint erasure: inducers of genomic imprint erasure in mouse ES cells | mouse ES Peg3-LacZ reporter, beta-gal luminescence, 40 h | Potency, µM (doses to about 60.7 µM), inactives show at the highest dose activity change, positive = activation, actives largely listed as activators | 110,000 compounds, 0.02% hits | AID 1948
#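 Each well holds 300 Peg3LacZ-Neo (maternal) female ES cells incubated 40 h at 37C, 5% CO2. LacZ is measured by BetaGlo luminescence, with AC50 and maximum efficacy derived from dose-response curves.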
# The depositor's hits bear a star; i = inactive; ? = inconclusive; . = no result shown; ! = repeats disagree; [ ] = remark or other dose. Calls come from the whole dose curve; as a rule, active = well fitted curve in the direction sought with a large enough effect; inconclusive = small, poorly fitted or top-dose-only effect, or another doubt; inactive = no such curve, though single readings can be large; an effect the other way counts as inactive or inconclusive. Potency is the fitted concentration of half-maximal effect.
SMILES,p53ts 39C tox,p53ts 32C kill,Tau filament bind,FLuc inh,Imprint erasure
CN(C)CCCN1c2ccc(O)cc2Sc2ccc(Cl)cc21,-6.3%[9.22 µM],-2.3%[9.22 µM],3.16µM*,1.4%[11.4 µM],-11.0%[10.9 µM]
CCOc1ccc(OCc2cccc(C(=O)N3CCOCC3)c2)cc1,12.6µM*,10µM*,0.4%,5.01µM*,-99.3%
Cc1noc(/C=C/c2ccccc2F)c1S(=O)(=O)N1CCC(C(=O)NCC(C)c2ccccc2)CC1 (configuration not stated),-4.1%,-12.4%,.,.,-8.3%[10.9 µM]
N#Cc1cc2c(nc1SCc1nc3ccccc3[nH]1)CCC2,5.01µM*,3.98µM*,31.6µM*,3.98µM*,-67.7%
O=C(Nc1nc2ccccc2[nH]1)c1ccc(F)cc1,2µM*,3.16µM*,-2.4%,3.16µM*,-90.4%
CCN1CCN(c2ncnc3c2cnn3-c2cccc(C)c2)CC1,-19.3%,-12.4%,.,.,-16.3%[10.9 µM]
Cc1ccc(C(=O)Nc2ccc(Cl)cn2)cc1,?,7.94µM*,7.2%,6.31µM*,-67.2%
COc1ccccc1CNC(=O)CN1C(=O)COc2ccc(S(=O)(=O)NC3CCCC3)cc21,.,2.0%,.,.,.
CC(C)CCNC(=O)c1ccc2c(c1)nc1n2CCCCC1,3.16µM*,15.8µM*,.,.,-32.5%[10.9 µM]
O=C1C(C=NCc2ccco2)=C(O)c2ccccc21,-28.6%,?,25.1µM*,12.6µM*,-54.9%
Cc1cccc(-n2ncc3c(N4CCCC(C)C4)ncnc32)c1 (configuration not stated),2.51µM*,3.98µM*,.,.,-40.1%[10.9 µM]
COC(=O)C1C(=O)C2=C(CC1C)NC(C)=C(C(=O)OCCOc1ccccc1)C2c1ccc(C)o1 (configuration not stated),10.1%,30.8%,6.6%,0.0%,-29.0%
CCCS(=O)(=O)c1nc(S(=O)(=O)c2ccc(C)cc2)c(NCc2ccccc2)s1,-3.5%,2.4%,.,.,-10.0%[10.9 µM]
N#C/C(=C\c1cc(Br)c(O)c(Br)c1)c1nc2ccccc2c(=O)[nH]1,-11.8%,15.2%,.,.,-10.4%[10.9 µM]
O=C1CN(C(=O)COc2ccccc2)C(c2ccc(F)cc2)c2cc(Br)ccc2N1 (configuration not stated),-3.0%,-4.7%,.,.,-2.0%[10.9 µM]
Cn1c(=O)c(-c2ccc(F)cc2)nc2cncnc21,-10.1%,-18.3%,-2.4%,0.5%[11.4 µM],.
Cc1ccc(CNC(=O)Cn2c(=O)n(-c3ccc(C)cc3)c(=O)c3c2c2cc(C)ccc2n3C)cc1,?,-9.0%,.,.,10.8%[10.9 µM]
COCCn1c(=O)c(CCc2ccccc2)nc2cnc(N3CCOCC3)nc21,-4.7%,-4.2%,16.3%,-5.9%[11.4 µM],3.98µM*
COc1ccc(NC(=O)CSc2nc(-c3cc(OC)c(OC)c(OC)c3)[nH]c2-c2ccc(F)cc2)cc1,?,1.1%,.,.,9.1%[10.9 µM]
CCN(CC)S(=O)(=O)c1cc(C(=O)NC2CCCCC2)ccc1C,?,?,2.3%[11.4 µM],12.6µM*,-5.7%
Fc1cccc(CSc2nc3ccncc3[nH]2)c1,10µM*,5.01µM*,-0.8%,-27.5%,-20.4%
O=C1C2C3C=CC(C3)C2C(=O)N1CNc1ccc(O)cc1 (configuration not stated),0.4%,-1.8%,15.8µM*,-9.7%,?
Nc1ncnc2c1ncn2[C@@H]1CCCO1,13.4%,33.7%,-6.5%,2.8%,.
COc1cccc(N2CCN(Cc3cc(=O)oc4cc(C)ccc34)CC2)c1,-17.0%,0.9%,.,.,-11.7%[10.9 µM]
COc1cccc(C(=O)Nc2ccc(-c3nnc(-c4ccco4)o3)cc2)c1,.,.,.,-2.1%[25.5 µM],.
SMILES,p53ts 39C tox,p53ts 32C kill,Tau filament bind,FLuc inh,Imprint erasure
CC(C)(C)C1CCC2(CC1)C(C#N)=C(SCC(=O)NC1CCCCC1)NC(=O)C2C#N (configuration not stated),22.8%,40.5%,12.6µM*,0.2%,-12.4%
O=C(Nc1ccccc1O)c1ccccc1O,?,-22.7%,-4.0%,20µM*,-60.4%
NCCCC(=O)N1c2ccccc2Sc2ccccc21,-15.8%,1.0%,?,1.8%,-11.1%
COc1ccc(NC(=O)Cn2c(SCc3ccc(C)cc3)nc3cccnc32)cc1OC,.,3.16µM*,.,.,.
CCOc1ccccc1NC(=O)c1cc2c(=O)oc3ccccc3c2s1,0.0%,2.4%,.,.,8.0%[10.9 µM]
NC(=NCCCCCCN=C(N)/N=C(\N)Nc1ccc(Cl)cc1)/N=C(\N)Nc1ccc(Cl)cc1,.,.,6.31µM*!,2.1%[25.5 µM],-53.0%
CCn1c(C)cc(=S)c2ccccc21,-13.9%,-8.8%,5.01µM*,-1.3%,-16.8%
